Vaccinia Venus: vaccinia inhibition (Venus reporter) | Vaccinia virus Venus reporter expression, fluorescence | Potency, µM (doses to about 36.5 µM), for inactives: at the highest dose activity change, negative = inhibition, most hits filed as inhibitors | 330,000 tested, 0.46% active | AID 720580; calls by dose curve; tested in A549 cells; note: nearly all actives have a fitted effect of over 30% in size
Vaccinia mCherry: inhibitors of vaccinia virus infection (mCherry reporter signal) | Vaccinia virus mCherry reporter infection, fluorescence | Potency, µM (top dose mostly 36.5 µM), for the others: at the top dose activity change, negative = inhibition, usual class: inhibitors | 310,000 tested, 0.63% active | AID 720579; calls by dose curve; tested in A549 cells; note: nearly all actives have a fitted effect of over 35% in size
FMDV antiviral: antivirals against foot and mouth disease virus; Potency, µM (top dose mostly 57.9 µM), for the others: at the top dose activity change, negative = inhibition, usual class: inhibitors; 410,000 tested, 1.2% active; FMDV antiviral cell-based qHTS; AID 1159524; calls by dose curve; tested in HEK293T cells; note: read-out not given here; nearly all actives have a fitted effect of over 45% in size
MARV entry inh: inhibitors of Marburg virus binding or cell entry. Marburg virus pseudotyped entry inhibition, cell reporter. Potency, µM (doses to about 37.8 µM), inactives show at the highest dose activity change, negative = inhibition, usual class: inhibitors. 300,000 tested, 1.8% active. AID 540276; calls by dose curve; tested in HEK293 cells
Sm TGR block: blocks Schistosoma mansoni thioredoxin glutathione reductase | Potency, µM (titrated, usually from 114 µM), inactives show at the highest dose activity change, negative = inhibition, most hits filed as inhibitors | AID 485364 | 360,000 tested, 3% active | purified TGR, DTNB reduction, TNB absorbance 405 nm | Q962Y6; active = well fitted inhibition curve with a large enough effect; inconclusive = small, poorly fitted or top-dose-only effect; inactive = no such curve, though single readings can be large or run the other way; note: nearly all actives have a fitted effect of over 60% in size
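First, TGR (20 nM dispensed) and NADPH were mixed with compound. Second, a 15 min room-temperature incubation followed. Third, further NADPH and then DTNB were added to start the reaction. Finally, TNB absorbance was monitored kinetically.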
Lassa entry inh: blocks Lassa virus binding to or entry into cells | Lassa virus pseudotype entry inhibition, cell reporter | Potency, µM (highest dose often 37.9 µM), for the others: at the highest dose activity change, negative = inhibition, hits mostly inhibitors | 300,000 tested, 1.2% active | AID 540256; calls by dose curve; tested in HEK293 cells; note: nearly all actives have a fitted effect of over 50% in size
Starred values were filed as active, the others as inactive; [ ] = another dose, or the depositor's remark. In the library only some 5.4% were active in any assay of this set; here they are far more common. % is set by controls: 0 for no effect and ±100 for the full control effect; potency is the fitted concentration of half-maximal effect.

`CC(C)NC[C@H](O)c1cc(O)cc(O)c1` gave MARV entry inh -6.2%.
CN(CC(=O)Nc1ccc(N2CCOCC2)cc1)C(=O)CCNC(=O)c1ccccc1Cl was read as Vaccinia Venus -6.5%, Vaccinia mCherry -5.4%, FMDV antiviral -7.3%, MARV entry inh 18.1%, Sm TGR block -12.2% and Lassa entry inh 21.9%.
For CCNc1nc(NCC)nc(N/N=C/c2ccc([N+](=O)[O-])o2)n1 the results were Vaccinia Venus inconclusive, Vaccinia mCherry inconclusive, FMDV antiviral -19.1%, MARV entry inh inconclusive, Sm TGR block -29.5% and Lassa entry inh -16.6%.
O=C(CSCc1c(F)cccc1Cl)NCCSCc1ccco1 was read as Vaccinia Venus -1.7%, Vaccinia mCherry inactive, FMDV antiviral 12.0%, MARV entry inh 3.5%[46.1 µM] and Lassa entry inh 22.3%[46.1 µM].
`Cc1cc(C)c2c(c1)c(C)cc1nnc(SCC(=O)c3ccccc3)n12` gave Vaccinia Venus -10.1%, Vaccinia mCherry -12.6%, FMDV antiviral -5.8%, MARV entry inh 13.1%[46.1 µM], Sm TGR block -2.5% and Lassa entry inh 0.1%[46.1 µM].
Screening CCn1c(C(=O)NCc2ccccc2)cc2sc(Cl)cc21 returned Vaccinia Venus -11.7%, Vaccinia mCherry -12.9%, FMDV antiviral -3.4%, MARV entry inh 9.7%[46.1 µM] and Sm TGR block 2.7%.
For C=CCN1C(=O)/C(=N/n2cnnc2)c2ccccc21 the results were Vaccinia Venus -11.6%, FMDV antiviral -4.9%, MARV entry inh -4.3%, Sm TGR block -3.3% and Lassa entry inh -7.2%.
For CCOC(=O)c1cc(-c2ccc(OC)c(S(=O)(=O)N3CCN(c4ccccc4)CC3)c2)on1 the results were Vaccinia Venus -10.3%, Vaccinia mCherry -7.0%, FMDV antiviral 3.3%, Sm TGR block 8.1% and Lassa entry inh 6.3%[46.1 µM].
CCn1c(C(=O)N2CCC(C(=O)NCc3cccs3)CC2)cc2sccc21 was read as Vaccinia Venus -16.1%, Vaccinia mCherry inactive, FMDV antiviral -25.7% and Sm TGR block 0.0%.
COc1ccc(C(c2nnnn2Cc2ccccc2)N2CCN(c3ccccc3)CC2)cc1 (centres undefined) was read as Vaccinia Venus inconclusive, FMDV antiviral 0.0%, MARV entry inh inconclusive, Sm TGR block -0.5% and Lassa entry inh inconclusive.
`COC(=O)C1CCN(CC(=O)Nc2cc(Cl)ccc2OC)CC1` gave Sm TGR block 0.6%.
`Cc1ccc(O)c(-c2ccnc3cc(-c4ccc(Cl)cc4)nn23)c1` gave Vaccinia Venus -12.6%, Vaccinia mCherry -23.2%, FMDV antiviral -5.7%, MARV entry inh 0.0%[46.1 µM], Sm TGR block 1.5% and Lassa entry inh 1.8%[46.1 µM].
Screening c1ccc(N2CCN(c3nc(NCc4ccco4)c4ccccc4n3)CC2)cc1 returned Vaccinia Venus inconclusive, FMDV antiviral 28.2µM*, MARV entry inh inconclusive, Sm TGR block -28.1% and Lassa entry inh inconclusive.
`O=C(NCc1ccco1)c1cc2cc3ccc(Cl)cc3nc2o1` gave Vaccinia Venus inconclusive, Vaccinia mCherry inconclusive, FMDV antiviral 8.5%, MARV entry inh inconclusive, Sm TGR block 0.0% and Lassa entry inh 17.8µM*.
For O=C(CCCN1C(=O)/C(=C/c2ccccc2Cl)SC1=S)NNC(=O)c1ccccc1Cl the results were Vaccinia Venus inconclusive, Vaccinia mCherry 11.2µM*, FMDV antiviral inconclusive, MARV entry inh 6.31µM*, Sm TGR block -1.6% and Lassa entry inh inconclusive.
For CC(=O)N=c1c(C#N)cc2c(=O)n3cccc(C)c3nc2n1Cc1ccco1 the results were FMDV antiviral -4.0% and Sm TGR block 28.2µM*.
`C=C(C)COc1ccc(-c2[nH]ncc2-c2ccccc2OC)c(O)c1` gave Vaccinia Venus inconclusive, Vaccinia mCherry -22.9%, FMDV antiviral -29.6%, MARV entry inh 7.94µM*, Sm TGR block -31.6% and Lassa entry inh inconclusive.
Screening Cc1ccc(N(CCC#N)C(=O)CCl)cc1C returned Vaccinia Venus -19.6%, Vaccinia mCherry -6.8%, FMDV antiviral 28.2µM*, MARV entry inh 7.08µM*, Sm TGR block 17.8µM* and Lassa entry inh 7.94µM*.
`COC(=O)c1cc(OC)c(OC)cc1NCC(=O)Nc1cccc(C(F)(F)F)c1` gave Vaccinia Venus -21.4%, Vaccinia mCherry -27.6%, FMDV antiviral inconclusive, MARV entry inh 10.3µM*, Sm TGR block 5.9% and Lassa entry inh -11.0%.
`Cc1ccnc(NC(c2cccnc2)c2ccc3cccnc3c2O)c1` (centres undefined) gave Vaccinia Venus inconclusive, Vaccinia mCherry inconclusive, FMDV antiviral -12.6%, MARV entry inh 8.91µM* and Lassa entry inh inconclusive.
Cc1ccc(Cl)cc1N1CCN(S(=O)(=O)c2ccc3c(c2)NC(=O)C(C)C(=O)N3)CC1 (centres undefined) was read as Vaccinia Venus -24.0%, Vaccinia mCherry inconclusive, FMDV antiviral inconclusive and Sm TGR block 79.4µM*.
Screening O=c1[nH]c(-c2ccccn2)nc2sc(-c3ccccc3)cc12 returned Vaccinia Venus inconclusive, Vaccinia mCherry 4.47µM*, FMDV antiviral -66.7%, MARV entry inh inconclusive, Sm TGR block 1.2% and Lassa entry inh 2.24µM*.
Screening COc1ccccc1CNCC(=O)Nc1cc(S(=O)(=O)N2CCCCCC2)ccc1Cl returned Vaccinia Venus 0.9%, Vaccinia mCherry 3.1%, FMDV antiviral inconclusive, MARV entry inh inconclusive, Sm TGR block 0.4% and Lassa entry inh -23.3%.
COc1ccc(CCNC(=O)C2CCCN(S(=O)(=O)c3ccc(F)cc3)C2)cc1 (centres undefined) was read as Vaccinia Venus -6.7%, Vaccinia mCherry -15.6%, FMDV antiviral inconclusive, MARV entry inh -4.0%, Sm TGR block 89.1µM* and Lassa entry inh -12.0%.
`Cc1nc2cc(NC(=O)[C@@H]3C[C@@H](Sc4ccccn4)CN3Cc3ccccc3F)ccc2s1` gave Vaccinia Venus -18.5%, Vaccinia mCherry -21.5% and FMDV antiviral 10.2%.
`O=c1oc2ccccc2c(N2CCCCC2)c1CN1CCCCC1` gave Vaccinia Venus 0.0%, Vaccinia mCherry inactive, FMDV antiviral -3.2%, MARV entry inh 5.3%, Sm TGR block 17.8µM* and Lassa entry inh 7.3%.
Screening COc1cccc(NC(=O)C2CCCN(c3nnc(-n4c(C)ccc4C)s3)C2)c1 (centres undefined) returned Vaccinia Venus -16.1%, Vaccinia mCherry -18.5%, FMDV antiviral 0.0%, MARV entry inh 3.1%[46.1 µM], Sm TGR block -16.7% and Lassa entry inh 6.1%[46.1 µM].
Screening COc1ccc(C(C)=O)cc1COC(=O)Cc1cc(OC)c(OC)c(OC)c1 returned Vaccinia Venus -0.2%, Vaccinia mCherry inactive, FMDV antiviral -3.2%, MARV entry inh -2.6%[46.1 µM], Sm TGR block 11.2µM* and Lassa entry inh -4.6%[46.1 µM].
COc1cc(NC(=O)Cn2nnnc2-c2ccccc2F)cc(OC)c1OC was read as Vaccinia Venus -1.9%, Vaccinia mCherry -6.2%, FMDV antiviral -10.3%, MARV entry inh -2.2%[46.1 µM], Sm TGR block 7.4% and Lassa entry inh 13.7%[46.1 µM].

Bioassay records from PubChem.
